# Experimental data reported in the supplement of paper PMC12669032.
# Tested on: Bacteroides caccae
# Test: growth AUC relative to DMSO control (median of replicates) (fraction); higher = more growth (less inhibition), active = hit call of the paper
# Details: 20 µM; 24 h;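 active = AUC reduced over 20% with Padj below 0.05 in at least 2 of 3 replicates; inactive = otherwise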
# Outline: (§1)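 Three biological replicates, each grown on a separate day, were combined as a median for every value. In each, a gut bacterial monoculture in mGAM started at OD600 0.05 and grew anaerobically at 37 °C with 20 µM compound (1% DMSO), with OD600 read hourly over 24 h. Area under the growth curve was normalised against the plate median of solvent-only wells, or against row and column medians on the industrial chemical plate, after the minimum OD was set to 0.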
row,SMILES,growth AUC
1,O=C(O)c1ccc(Cl)cc1Cl,1.03 (inactive)
2,CCCCCCCC/C=C\CCCCCCCCCCCCC,0.961 (inactive)
3,COC(=O)COc1ccc(Cl)cc1C,1.04 (inactive)
4,CC(C)OC(=O)N[C@H](C(=O)N[C@H](C)c1nc2ccc(F)cc2s1)C(C)C,0.963 (inactive)
5,CCNc1nc(N)nc(Cl)n1,1.01 (inactive)
6,Cc1nn(C)c(OCC(=O)c2ccccc2)c1C(=O)c1ccc(Cl)cc1Cl,0.955 (inactive)
7,Cc1cc(C)c(C2=C(O)C3(CCCC3)OC2=O)c(C)c1,1.01 (inactive)

# Tested on: Bacteroides clarus
# Test: as above
# Details: 20 µM; 24 h
# Outline: as §1
row,SMILES,growth AUC
1,Nc1cccc(O)c1,1.02 (inactive)
2,CCc1cccc(C)c1NC(C)C(=O)O (racemic),0.98 (inactive)
3,CCc1ccc(C(c2ccc(CC)cc2)C(Cl)Cl)cc1,0.952 (inactive)
4,CC(C)N(C(=O)CS(=O)CC(=O)O)c1ccc(F)cc1 (stereo unspecified),0.94 (inactive)
5,O=[N+]([O-])c1ccc(Oc2c(Cl)cc(Cl)cc2Cl)cc1,0.907 (inactive)
6,CCOC(=O)c1nc(C(Cl)(Cl)Cl)n(-c2ccc(Cl)cc2Cl)n1,1 (inactive)
7,Cc1ccc2c(c1)[C@H](Nc1nc(N)nc(C(C)F)n1)[C@@H](C)C2 (stereo partly specified),0.969 (inactive)
8,CCCCCCCC(=O)Oc1c(Br)cc(C#N)cc1Br,0.959 (inactive)
9,CCNc1nc(N)[nH]c(=O)n1,0.998 (inactive)
10,CN(C)C(=O)Nc1cc(C(C)(C)C)on1,0.997 (inactive)
11,O=C(NC(=O)c1c(F)cccc1F)Nc1cc(C(F)(F)F)cc(C(F)(F)F)c1Cl,0.867 (inactive)
12,COC(=O)CSc1cc(N=c2sc(=O)n3n2CCCC3)c(F)cc1Cl,0.999 (inactive)
13,CCN(Cc1c(F)cccc1Cl)c1c([N+](=O)[O-])cc(C(F)(F)F)cc1[N+](=O)[O-],0.831 (inactive)
14,CCNC(=O)[C@@H](C)OC(=O)Nc1ccccc1,1.02 (inactive)
15,CON=C(Cc1cccnc1)c1ccc(Cl)cc1Cl,0.971 (inactive)
16,COC(=O)Nc1ccc(Cl)c(Cl)c1,0.96 (inactive)
17,CC[N+](CC)(CC(=O)Nc1c(C)cccc1C)Cc1ccccc1.O=C([O-])c1ccccc1,1.05 (inactive)
18,CC(C)(C)[C@@H](O)[C@@H](Cc1ccc(Cl)cc1)n1cncn1 (mixture of isomers),0.98 (inactive)
19,COCC(=O)N(c1c(C)cccc1C)C(C)C(=O)O (stereo unspecified),1 (inactive)
20,COC(=O)c1ccccc1S(=O)(=O)NC(=O)n1nc(OCC(C)O)n(C)c1=O (stereo unspecified),0.962 (inactive)

row,SMILES,growth AUC
1,CCOC(=O)Cc1[nH]nc2ccc(Cl)cc12,1.01 (inactive)
2,CCCCCCCC/C=C\CCCCCCCC(N)=O,0.991 (inactive)
3,COC1CCC2(CC1)NC(=O)C(c1cc(C)ccc1C)=C2OC1OC(CO)C(O)C(O)C1O (stereo unspecified),1.02 (inactive)
4,COC(=O)c1ccc(C(F)(F)F)nc1S(=O)(=O)[N-]C(=O)Nc1nc(OC)cc(OC)n1.[Na+],0.997 (inactive)
5,COC1CCC2(CC1)NC(=O)C(c1cc(C)ccc1C)=C2O (stereo unspecified),1.05 (inactive)
6,O=C(Nc1ccc(O)cc1-c1ccc(Cl)cc1)c1cccnc1Cl,0.976 (inactive)
7,Cc1nn(C)c(F)c1C(=O)Nc1ccccc1C(C)CC(C)C (stereo unspecified),0.959 (inactive)
8,O=C(NCc1ncc(C(F)(F)F)cc1Cl)c1c(Cl)cccc1Cl,0.967 (inactive)
9,CC1COc2ccccc2N1C(=O)C(Cl)Cl (stereo unspecified),0.958 (inactive)
10,CCc1cccc(C)c1NC(=O)C(=O)O,0.999 (inactive)
11,Cc1[nH]oc(=O)c1N=Nc1ccccc1Cl,0.95 (inactive)
12,COc1ccccc1C(=O)NS(=O)(=O)c1ccc(C(=O)NC2CC2)cc1,0.994 (inactive)
13,O=C(O)c1ccc(Cl)cc1Cl,0.989 (inactive)
14,CCCCCCCC/C=C\CCCCCCCCCCCCC,0.982 (inactive)
15,COC(=O)COc1ccc(Cl)cc1C,0.986 (inactive)
16,CC(C)OC(=O)N[C@H](C(=O)N[C@H](C)c1nc2ccc(F)cc2s1)C(C)C,0.997 (inactive)
17,CCNc1nc(N)nc(Cl)n1,1.02 (inactive)
18,Cc1nn(C)c(OCC(=O)c2ccccc2)c1C(=O)c1ccc(Cl)cc1Cl,0.978 (inactive)
19,Cc1cc(C)c(C2=C(O)C3(CCCC3)OC2=O)c(C)c1,1.02 (inactive)
